# Screening results: PubChem, National Center for Advancing Translational Sciences (NCATS)
# RECQ1 helicase: RECQ1 (human) helicase inhibition; actives 0.54% (n = 240,000); Potency, µM (top dose mostly 57.3 µM), without a hit: at the top dose activity, negative = inhibition, most hits filed as inhibitors; P46063; RECQ1 DNA unwinding, red fluorescence kinetic read; AID 2549;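 also: plate controls were vehicle for no effect and no enzyme for full effect; nearly all actives have a fitted effect of over 30% in size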
#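 50 nM RECQ1T1 preincubated 15 min with compound in Tris pH 8.0 buffer with MgCl2, DTT, Tween-20 and 2.5 ug/ml poly(dI-dC); started with 200 nM TAMRA/BHQ-2 forked duplex and 2 mM ATP. Unwinding read as fluorescence (525/598 nm), two reads 2 h apart.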
# TDP1 block: blocks human tyrosyl-DNA phosphodiesterase 1. actives 0.28% (n = 350,000). AID 485290. Potency, µM (titrated, usually from 130 µM), inactives show top-dose activity change, negative = inhibition, usual class: inhibitors. recombinant TDP1, AlphaScreen DNA substrate cleavage; also: nearly all actives have a fitted effect of over 40% in size
#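 Here, a 5' biotin and 3' phosphotyrosine-FITC DNA oligonucleotide reports Tdp1 activity: intact substrate bridges AlphaScreen beads, while cleavage leaves a 3' phosphate and drops signal. All incubations at room temperature.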
# BLM inh: blocks DNA unwinding by human BLM helicase; actives 0.2% (n = 350,000); recombinant BLM DNA unwinding, fluorescence dequenching; AID 2528; Potency, µM (doses to about 56.1 µM), inactives show at the top dose activity change, negative = inhibition, actives largely listed as inhibitors;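 also: plate controls were vehicle for no effect and no enzyme for full effect; nearly all actives have a fitted effect of over 35% in size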
# GLS inh: inhibitors of human glutaminase (GLS); actives 0.21% (n = 410,000); Potency, µM (top dose mostly 45.5 µM), inactives show at the top dose activity change, negative = inhibition, actives largely listed as inhibitors; O94925; GLS enzymatic activity, qHTS titration
# Target sequence (O94925 whole entry, looked up): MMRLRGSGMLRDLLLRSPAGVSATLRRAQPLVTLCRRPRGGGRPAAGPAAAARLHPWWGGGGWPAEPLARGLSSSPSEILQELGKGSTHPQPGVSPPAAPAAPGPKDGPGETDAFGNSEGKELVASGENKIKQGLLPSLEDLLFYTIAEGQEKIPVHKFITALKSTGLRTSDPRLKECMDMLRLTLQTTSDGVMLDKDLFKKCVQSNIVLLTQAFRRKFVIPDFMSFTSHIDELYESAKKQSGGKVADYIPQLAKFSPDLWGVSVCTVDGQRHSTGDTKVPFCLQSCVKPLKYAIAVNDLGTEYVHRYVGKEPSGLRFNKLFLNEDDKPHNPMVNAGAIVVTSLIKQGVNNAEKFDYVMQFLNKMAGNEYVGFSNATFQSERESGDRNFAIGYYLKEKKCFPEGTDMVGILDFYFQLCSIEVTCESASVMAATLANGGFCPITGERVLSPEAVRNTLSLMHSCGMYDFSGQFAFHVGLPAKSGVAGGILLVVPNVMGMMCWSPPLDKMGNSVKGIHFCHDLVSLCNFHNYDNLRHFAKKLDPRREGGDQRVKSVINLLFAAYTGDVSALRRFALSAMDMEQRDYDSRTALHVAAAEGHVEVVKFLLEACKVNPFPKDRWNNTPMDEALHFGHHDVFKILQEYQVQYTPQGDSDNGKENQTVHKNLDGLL
#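 Two-point fluorescence kinetic (t0, 30 min RT) for hKGA; glutamate detected via glutamate oxidase–HRP–Amplex Red. Substrate: 1 mM L-glutamine solution; buffer 45 mM KH2PO4, pH 8.2.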
# Tb PGK inh: T. brucei PGK inhibition. Potency, µM (top dose mostly 57.5 µM), inactives show at the highest dose activity change, negative = inhibition, most hits filed as inhibitors. actives 0.043% (n = 380,000). PGK/GAPDH coupled, Kinase-Glo luminescence, 60 min. P07378; also: nearly all actives have a fitted effect of over 60% in size
#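 Recombinant glycosomal PGK reaction used 1,3-bisphosphoglycerate generated in-well by GAPDH (100nM final) in 100mM TEA pH 7.6, 5mM MgCl2, 0.01% Tween-20. After 60 minutes at room temperature, ATP was read by Kinase-Glo Plus luminescence end-point.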
# APE1 inh-1: blocks human APE1 abasic DNA cleavage; recombinant APE1, TAMRA/BHQ-2 abasic DNA cleavage fluorescence; Potency, µM (series often up to 65.8 µM), inactives show at the top dose activity change, negative = inhibition, hits mostly inhibitors; actives 0.35% (n = 350,000);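 also: plate controls were vehicle for no effect and reference inhibitor for full effect; nearly all actives have a fitted effect of over 55% in size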
#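 Readout is kinetic fluorescence (ex 525, em 598 nm) from cleavage of 50 nM TAMRA/BHQ-2 THF abasic duplex by 0.75 nM APE1, compound added 15 min beforehand at RT.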
# DNA dye displace: counter-screen for APE1 inhibitors: DNA dye displacement. actives 7% (n = 480). shares compounds with APE1 inh-1. Potency, µM (top dose mostly 28.5 µM), without a hit: top-dose activity change, negative = inhibition, most hits filed as inhibitors. AID 2564. DNA fluorescent dye displacement counterscreen, fluorescence;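 also: loss of thiazole orange fluorescence as the dye is displaced from duplex DNA; 0% = ThO with dsDNA and no compound and -100% = ThO without dsDNA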
# EndoIV counter: Endo IV (E. coli) inhibition counter-screen. shares compounds with APE1 inh-1. E. coli Endo IV, fluorogenic AP-site DNA cleavage. Potency, µM (series often up to 27.1 µM), for the others: at the top dose activity change, negative = inhibition, actives largely listed as inhibitors. actives 4% (n = 560). AID 2565;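 also: plate controls were uninhibited enzyme wells for no effect and no enzyme buffer wells for full effect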
# APE1 inh-2: APE1 (human) endonuclease inhibition, confirmation. Potency, µM (series often up to 57.1 µM), for inactives: top-dose activity change, negative = inhibition, actives largely listed as inhibitors. shares compounds with APE1 inh-1. actives 44% (n = 750). AID 2572. purified APE1, fluorogenic abasic-site DNA cleavage; also: nearly all actives have a fitted effect of over 30% in size
# APE1 FP: compounds that displace a DNA probe from human APE1 | APE1 binding to TAMRA-labelled double-stranded DNA, fluorescence polarization displacement | Potency, µM (titrated, usually from 28.5 µM), inactives show at the highest dose activity, negative = inhibition, actives largely listed as inhibitors | actives 7% (n = 480) | AID 2573 | shares compounds with APE1 inh-1
# RECQ1 conf: confirmation of human RECQ1 helicase inhibitors; RECQ1 helicase DNA unwinding, fluorescence; actives 28% (n = 610); Potency, µM (series often up to 229 µM), for inactives: at the highest dose activity change, negative = inhibition, actives largely listed as inhibitors; shares compounds with RECQ1 helicase; also: nearly all actives have a fitted effect of over 45% in size
# * marks the source's active call; other numbers are inactive results; i = inactive; ? = inconclusive; . = no result given; ! = not active in a repeat; [ ] = another dose, or the depositor's remark. The list is not random: actives were taken first. Their share in the collection is about 0.85%. Calls follow the shape of the dose curve; as a rule, active = well fitted curve in the direction sought with a large enough effect; inconclusive = small, poorly fitted or top-dose-only effect, or another doubt; inactive = no such curve, though single readings can be large; an effect the other way counts as inactive or inconclusive. Unless noted, % is scaled to controls: 0 for no effect and ±100 for the full control effect; potency is read from the fitted curve at half-maximal effect.
SMILES,RECQ1 helicase,TDP1 block,BLM inh,GLS inh,Tb PGK inh,APE1 inh-1,EndoIV counter,APE1 inh-2,others
CCCCNC(C)(C)[P+](=O)O,.,.,.,-7.7%,.,.,.,.,
Cn1cccc1/C=C1/C(=O)NC(=S)N(Cc2ccc(F)cc2)C1=O,25.1µM*,.,?,-21.2%,-13.6%,?,.,.,
CN1CCc2cc(O)cc3c2[C@H]1Cc1ccc(O)c(O)c1-3,.,.,.,-2.4%,-6.0%,.,.,.,
CCCCN1C(=O)/C(=C/C=C/c2ccco2)C(=O)NC1=S,14.1µM*,.,40.9%,-11.4%,?,31.6µM*,52.8%,14.1µM*,DNA dye displace=29.8%;APE1 FP=65.3%
COCCN(CCOC)C(=O)CCn1c(=O)oc2ccccc21,13.9%,2.4%,6.4%,9.1%,6.6%,19.2%,.,.,
O=C(OC1Cc2c(O)cc(O)cc2OC1c1cc(O)c(O)c(O)c1)c1cc(O)c(O)c(O)c1 (centres undefined),1.58µM*,.,?,.,.,0.282µM*,8.8%[57.1 µM],0.0891µM*,
CC(C)c1ccc(N2C(=O)NC(=O)/C(=C/C=C/c3ccco3)C2=O)cc1,?,0.0%,-21.4%,4.5%,6.7%,?,.,.,
OC(c1ccc(Cl)cc1)(c1ccc(Cl)cc1)C(Cl)(Cl)Cl,-9.2%,-0.3%,.,.,.,-0.6%,.,.,
CCN1C(=O)NC(=O)/C(=C\c2cn(CC(=O)O)c3ccccc23)C1=O,.,.,-1.0%,.,.,2.8%,.,.,
CC(C)CC(=O)Nc1ccc(C(=O)Cn2c(=O)oc3ccccc32)cc1,-4.3%,-6.3%,-12.5%,-2.8%,-12.5%,?,-4.0%,?,DNA dye displace=-8.3%;APE1 FP=3.7%
CC(C)NC(C)Cc1ccc(I)cc1 (centres undefined),0.6%,6.4%,-4.4%,-6.8%,-9.2%,8.0%,-4.8%[57.1 µM],-19.3%,
CN[C@H](C)Cc1ccccc1,.,.,.,-5.6%[99.4 µM],.,.,.,.,
CCSC(=O)Cl,-1.7%,14.9%,.,.,.,-0.5%,.,.,
CCCCn1c(NC(=O)c2ccc(Br)o2)c(C(=O)OCC)c2nc3ccccc3nc21,-0.6%,0.0%,22.4µM*,37.2%,-2.2%,5.6%,.,.,
O=c1c2ccccc2nc(/C=C/c2cccnc2)n1Cc1ccccc1,-7.1%,10µM*,-5.9%,?,?,?,.,28.2µM*,
CCCN1CCc2cccc3c2C1Cc1ccc(O)c(O)c1-3 (centres undefined),-16.4%,4.9%,.,.,.,-0.2%,-2.3%[57.1 µM],-23.8%,
CC1(C)CC(=O)C2=C(C1)OC(N)=C([N+](=O)[O-])C2c1ccc(C#N)s1 (centres undefined),28.2µM*,-6.0%,-2.5%,-14.7%,-6.1%,?,.,.,
CCn1cc(C(=O)O)c(=O)c2cc3c(cc21)OCO3,-2.0%,-2.7%,-1.7%,7.3%,.,2.4%,2.8%[57.1 µM],-11.7%,
O=S(=O)(Cl)c1ccccc1,12.7%,21.1%,.,.,.,2.3%,.,.,
Cc1c2ccncc2c(C)c2c1[nH]c1ccccc12,4.47µM*!,50.1µM*,124.1%,5.4%,-9.0%,?,1µM*,?,RECQ1 conf=?
Cc1cc(/C=C2/C(=O)NC(=O)N(C)C2=O)c(C)n1-c1ccccc1,i,-2.7%,-6.0%,-6.3%,i,-7.8%,.,.,
C/C=C/C=O,-2.1%,6.5%,.,.,.,1.6%,.,.,
COc1ccc(CN2C(=O)NC(=O)/C(=C/c3ccoc3)C2=O)cc1,?,.,-20.1%,-22.4%,?,8.91µM*,-8.9%,3.98µM*,DNA dye displace=0.3%;APE1 FP=?
Cc1ccc(C(=O)Nc2ccccc2)cc1S(=O)(=O)N1CCCC1,.,1.9%,-4.9%,5.8%,-0.8%,.,.,.,
CC1Cc2ccccc2N1NC(=O)c1ccc(Cl)c(S(N)(=O)=O)c1 (centres undefined),-5.1%,2.9%,-8.2%,5.8%,0.0%,2.24µM*!,18.0%[57.1 µM],-9.9%,DNA dye displace=0.6%[57.1 µM];APE1 FP=8.4%[57.1 µM]
SMILES,RECQ1 helicase,TDP1 block,BLM inh,GLS inh,Tb PGK inh,APE1 inh-1,EndoIV counter,APE1 inh-2,others
NCC(O)c1cc(O)c(O)cc1F (centres undefined),?,.,.,-2.7%,0.5%,1.12µM*!,-2.0%[57.1 µM],-20.0%,
CCOC(=O)CC(SP(=O)(OC)OC)C(=O)OCC (centres undefined),-0.2%,.,.,.,.,0.7%,.,.,
COC(=O)C1(O)CC2OC1(C)n1c3ccccc3c3c4c(c5c6ccccc6n2c5c31)C(=O)NC4 (centres undefined),-4.9%[11.5 µM],7.1%[21 µM],3.1%[12.4 µM],.,.,-6.0%[12.4 µM],.,.,
Oc1cc(O)c2c(c1)OC(c1cc(O)c(O)c(O)c1)C(O)C2 (centres undefined),35.5µM*,15.8µM*,-27.3%,.,.,10µM*,16.0%[57.1 µM],5.01µM*,
CN[C@H]1C[C@H]2O[C@@](C)([C@H]1OC)n1c3ccccc3c3c4c(c5c6ccccc6n2c5c31)C(=O)NC4,28.2µM*,8.7%,-8.0%,.,.,?,.,.,
CCC12CCN(CCc3ccc([N+](=O)[O-])cc3)CC1Oc1c(O)cccc12 (centres undefined),.,.,.,.,.,-1.5%,.,.,
CC(C)c1cc2c(c(O)c1O)[C@@]1(C(=O)O)CCCC(C)(C)[C@@H]1CC2,-19.5%,12.2%,-10.6%,.,.,0.2%,.,.,
C=CCn1c(O)c(/C(CC)=N/NC(=S)Nc2ccccc2)c(=O)[nH]c1=O,-12.0%,39.8µM*,-1.6%,-12.5%,i,?,.,?,
CCCCn1c(N)c(C(=O)NCCN2CCOCC2)c2nc3ccccc3nc21,-20.8%,2.1%,-0.5%,-6.0%,-9.8%,-9.3%,.,.,
O=C(O)Cn1cc(/C=C2\C(=O)NC(=O)N(Cc3ccco3)C2=O)c2ccccc21,14.1µM*,.,76.9%,?,?,7.94µM*,22.2%,11.2µM*,DNA dye displace=?;APE1 FP=-3.4%
